Here are results for 1 molecule from PubChem BioAssay AID2157 (National Center for Advancing Translational Sciences (NCATS), 2009).

Molecules are shown by their SMILES. Records with an inconclusive call do not appear. A number with no mark means an inactive call. Calls come from the whole dose curve; as a rule, active = well fitted inhibition curve with a large enough effect; inconclusive = small, poorly fitted or top-dose-only effect; inactive = no such curve, though single readings can be large or run the other way.

This test has as its target Polyunsaturated fatty acid lipoxygenase ALOX15 (Homo sapiens) (UniProt P16050). The test can be described thus: Confirmation qHTS Assay for Inhibitors of 15-hLO (15-human lipoxygenase). The following applies: purified enzyme, xylenol orange hydroperoxide absorbance; stronger effect = lower value. The text has this: Assay Provider: Holman, T.R., University of California, Santa Cruz Screening Center PI: Austin, Christopher P. Screening Center: NIH Chemical Genomics Center Human lipoxygenase 15hLO-1 is a member of the closely related lipoxygenase family of enzymes which catalyze the site-specific oxidation of arachidonic acid to various hormone precursor molecules and as such is a candidate for drug development in a variety of disease areas, such as cancer and inflammation. Inhibition of 15hLO-1 activity was screened by utilizing arachidonic acid as a substrate. The extent of hydroperoxide product formation was measured by a secondary chromogenic reaction in which xylenol orange (XO, Sigma-Aldrich, cat. number 39,818-7) reacts with the ferric ions produced from the reaction between the hydroperoxide and ferrous ions. The Fe(III)-XO complex is characterized with red-shifted absorbance at 560 nm. A purified preparation of human 15hLO-1 was supplied by Professor Ted Holman, University of California, Santa Cruz. This assay includes some confirmation and follow-up compounds for related primary screening assay AID 887.
Assay Protocol: Buffer: 25 mM Hepes pH 7.5, 0.01% Triton X-100. […] The absorbance at 405 and 573 nm were measured using ViewLux (Perkin-Elmer) High-throughput CCD imager and absorbance protocol settings. The 573-to-405 absorbance ratio was used to compute reaction progress.
(In general: In qHTS, concentration-response curves come from the screen itself.)

Chain of Polyunsaturated fatty acid lipoxygenase ALOX15 (Homo sapiens) (P16050 whole entry, looked up): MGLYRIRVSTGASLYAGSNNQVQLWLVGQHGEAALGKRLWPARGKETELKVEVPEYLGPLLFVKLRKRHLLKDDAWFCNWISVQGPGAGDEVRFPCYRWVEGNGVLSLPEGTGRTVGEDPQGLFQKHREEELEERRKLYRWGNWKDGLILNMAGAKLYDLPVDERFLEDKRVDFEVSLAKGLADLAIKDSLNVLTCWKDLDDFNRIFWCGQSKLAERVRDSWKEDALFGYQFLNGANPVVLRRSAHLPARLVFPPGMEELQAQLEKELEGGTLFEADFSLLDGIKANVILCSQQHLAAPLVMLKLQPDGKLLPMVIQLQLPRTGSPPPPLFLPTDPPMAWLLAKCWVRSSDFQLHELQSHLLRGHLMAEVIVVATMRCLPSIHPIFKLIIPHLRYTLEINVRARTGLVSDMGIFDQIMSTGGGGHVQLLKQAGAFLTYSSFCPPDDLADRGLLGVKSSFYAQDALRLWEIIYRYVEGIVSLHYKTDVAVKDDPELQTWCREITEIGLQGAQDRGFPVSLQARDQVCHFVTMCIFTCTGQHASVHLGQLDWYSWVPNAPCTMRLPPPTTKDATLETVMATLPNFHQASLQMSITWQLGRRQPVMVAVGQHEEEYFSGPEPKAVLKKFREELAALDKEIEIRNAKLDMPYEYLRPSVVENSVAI

Turning to `CCC(C)C(=O)c1c(O)c(C)c2oc3c(C)c(O)c(C(=O)C(C)CC)c(O)c3c2c1O` (stereo unspecified), the max response is -17.1%.
